The panel holds about 79,000 compounds, 15% with a hit somewhere; the sample as a whole holds those more often. No stated cut-off is given here; in the data, active means growth inhibition above about 70%; inactive means the rest.
Legend:
[1] = NCI Yeast Anticancer Drug Screen. Data for the rad50 strain (AID 155);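 further: 0% = growth of vehicle-only cultures of the same strain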; conditions: S. cerevisiae rad50 strain growth inhibition; at 50.0 µM; hits give high values
Method in brief: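 Compounds were tested on a yeast strain with an engineered DNA damage repair alteration; the reported value is growth inhibition normalised to vehicle treatment.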

[2] = NCI Yeast Anticancer Drug Screen. Data for the mec2-1 strain (AID 157); conditions: S. cerevisiae mec2-1 strain, at 50.0 µM, hits give high values
Method in brief: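 Vehicle-treated cultures served as reference for growth inhibition of compound-exposed mec2-1 yeast.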

[3] = NCI Yeast Anticancer Drug Screen. Data for the sgs1 mgt1 strain (AID 161);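 further: 0% = growth of cultures given vehicle only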; conditions: S. cerevisiae sgs1 mgt1 strain, at 50.0 µM, hits give high values
Method in brief: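 Genetically altered yeast, compound exposure, growth inhibition relative to vehicle.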

[4] = NCI Yeast Anticancer Drug Screen. Data for the cln2 rad14 strain (AID 165);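 further: 0% = growth equal to vehicle treated cultures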; conditions: S. cerevisiae cln2 rad14 strain, at 50.0 µM, hits give high values
Method in brief: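 Each compound was tested on cln2 rad14 yeast. Inhibition of growth was calculated against vehicle-exposed controls.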

[5] = NCI Yeast Anticancer Drug Screen. Data for the bub3 strain (AID 167); conditions: S. cerevisiae bub3 mutant strain, at 50.0 µM, hits give high values
Method in brief: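 Growth of a checkpoint-deficient yeast mutant is measured after compound exposure. Values represent inhibition relative to vehicle.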

[6] = NCI Yeast Anticancer Drug Screen. Data for the mlh1 rad18 strain (AID 175); conditions: S. cerevisiae mlh1 rad18 strain growth inhibition; at 50.0 µM; hits give high values
Method in brief: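 Vehicle-treated cultures served as the reference for growth inhibition in a yeast strain carrying DNA damage repair alterations exposed to each compound.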

Measured: growth inhibition

CCCC[As](=O)(O)CC(C)C
inactive: [1] -3.2% | [2] -1.75% | [3] -7.4% | [4] 4.9% | [5] -14.2% | [6] 1.2%

O=C(CC(=O)C(F)(F)F)c1cccs1.O=C(CC(=O)C(F)(F)F)c1cccs1.O=C(CC(=O)C(F)(F)F)c1cccs1.[Tb]
inactive: [1] -5% | [2] 20.6% | [3] 24.6% | [4] -27.5% | [5] -1.5% | [6] 28.2%

OC1[C@@H]2[C@@H](O)CCCN2C[C@@H](O)[C@H]1O (stereo not given in full)
inactive: [1] -53.2% | [2] -93% | [3] -31.9% | [4] -20.6% | [5] 1.05% | [6] -28.1%

CCC(/C=N/N=C(N)N)=N\N=C(N)N
inactive: [1] 8.4% | [2] -2.6% | [3] -0.75% | [4] -18.4% | [5] 19.9% | [6] -10.3%

CCOP(=O)(OCC)/C(C#N)=C/C=C/c1ccco1
inactive: [1] 2.65% | [2] -21.3% | [3] -30.7% | [4] 4.2% | [5] -40.1% | [6] 1.8%

CNP1(N(C)C)=NP(NC)(N(C)C)=NP(NC)(N(C)C)=N1 (stereo not given)
inactive: [1] -13.9% | [2] 12.9% | [3] -10.6% | [4] -6.85% | [5] 6.6% | [6] 10.4%

CCC1NCCc2cc(OC)c(O)cc21 (stereo not given)
inactive: [1] -5.9% | [2] 0.35% | [3] -6.25% | [4] 1.4% | [5] 1.85% | [6] -11.4%

O=C(O)C(Oc1nc(=S)[nH]c(=S)[nH]1)(c1ccc(Cl)cc1)c1ccc(Cl)cc1
inactive: [1] -1.5% | [2] 6.55% | [3] -23.2% | [4] 0.55% | [5] -10.7% | [6] -8.8%

COC(=O)c1ccccc1NC(C)=O
inactive: [1] -13.8% | [2] -9.25% | [3] -8.95% | [4] -38.4% | [5] -8.5% | [6] 2.15%

CC(Oc1ccc([N+](=O)[O-])cc1Cl)C(=O)Nc1ccc(S(=O)(=O)F)cc1 (stereo not given)
inactive: [1] -12.8% | [2] -14.4% | [3] -9.4% | [4] 4% | [5] 0.2% | [6] -12.6%

CC(C)c1ccc(CCN)cc1
inactive: [1] 6.25% | [2] 3.5% | [3] -19.8% | [4] -0.2% | [5] 5.65% | [6] -6.1%

O=c1[nH]c(=O)n(Cl)c(=O)n1Cl
inactive: [1] 16.4% | [2] 23.1% | [3] 14.2% | [4] 6.2% | [5] 31% | [6] 21.9%

CC(=N\O)/C(C)=N/O.CC(=N\O)/C(C)=N/O.CC(=N\O)/C(C)=N/O.CC(=N\O)/C(C)=N/O.[Cu].[Cu]
inactive: [1] -7.15% | [2] 12.9% | [3] -22.1% | [4] -8.2% | [5] -13.9% | [6] -4.2%

ClC1=C(Cl)C2(Cl)C3C4CC(C5OC45)C3C1(Cl)C2(Cl)Cl (stereo not given)
inactive: [1] 27.4% | [2] -16.6% | [3] 1.25% | [4] 15.5% | [5] 9.75% | [6] -6.8%

CO[C@H](C)[C@](O)(C(=O)OCC1=CC[N+]2([O-])CC[C@H](O)[C@@H]12)C(C)C (stereo not given in full)
inactive: [1] 1.75% | [2] -20.2% | [3] 2.35% | [4] 7.25% | [5] -8.95% | [6] -10.2%

C=CCSc1nc2ccccc2c(=O)n1-c1cc(OC)c(Cl)cc1OC
inactive: [1] 9% | [2] -20.9% | [3] 15.1% | [4] 8.45% | [5] 42.5% | [6] -9.25%

N=Cc1c(O)[nH]c(=O)[nH]c1=O
inactive: [1] 1.4% | [2] 8.75% | [3] 3.45% | [4] -10.4% | [5] 0.65% | [6] -0.8%

C/C(CCl)=N/NC1=NC(C)(CCC2(C)N=C(N/N=C(/C)CCl)SP2(=O)NC23CC4CC(CC(C4)C2)C3)P(=O)(NC23CC4CC(CC(C4)C2)C3)S1 (stereo not given)
inactive: [1] -9.25% | [2] 1.15% | [3] 16.8% | [4] -21.8% | [5] -19.5% | [6] -28.8%

Nc1cc(S(=O)(=O)F)cc(Cl)c1O
inactive: [1] 25.2% | [2] -3.55% | [3] 14.9% | [4] -61.2% | [5] 23.2% | [6] 24.6%

O=P(OCCCl)(OCCCl)OCCCl
inactive: [1] -12.1% | [2] -19.4% | [3] -19.2% | [4] -54.6% | [5] 0.15% | [6] -5%

— PubChem BioAssay (NCI)
